High-throughput results: PubChem BioAssay, The Scripps Research Institute Molecular Screening Center
MsrA act – activators of bovine methionine sulfoxide reductase A; activation, % at 10.6 µM; hit rate 0.3% among 360,000; AID 602163; purified bovine MsrA, absorbance read-out; in the data active = activation above about 7.5%;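 also: 0% = vehicle and 100% = reference activator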
proKLK7 act – proKLK7 (human) activation, primary screen; AID 652039; hit rate 0.9% among 370,000; P49862; activation, % at 7 µM; purified proKLK7, EDANS-DABCYL substrate fluorescence; 100% is mature enzyme control, 0% vehicle;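 active = activation above the mean of all tested compounds plus 3 SD, computed per campaign excluding outliers beyond control limits, cut at about 13% in these data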
Target sequence (P49862 whole entry, looked up): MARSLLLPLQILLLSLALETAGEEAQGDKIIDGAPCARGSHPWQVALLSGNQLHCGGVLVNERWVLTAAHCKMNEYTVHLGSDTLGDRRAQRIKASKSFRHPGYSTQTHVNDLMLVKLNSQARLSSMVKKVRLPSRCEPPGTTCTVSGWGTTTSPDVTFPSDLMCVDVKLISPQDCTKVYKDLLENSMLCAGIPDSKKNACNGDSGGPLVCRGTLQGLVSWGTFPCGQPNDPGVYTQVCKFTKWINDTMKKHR
SMARCA2 activ – activators of SMARCA2 function; hit rate 1% among 370,000; activation, % at 9.1 µM; MG213 cells, MMTV-luciferase reporter, dexamethasone, overnight; in the data active = activation above about 7.8%;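 also: 0% = vehicle wells and 100% = reference activator wells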
MsrA inh – inhibits bovine methionine sulfoxide reductase A; purified bovine MsrA, absorbance read-out; inhibition, % at 15.5 µM; hit rate 0.75% among 360,000;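 also: 0% = vehicle wells with enzyme and 100% = reference inhibitor wells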
MsrA conf – confirmation of bovine MsrA inhibitors | purified bovine MsrA, absorbance read-out | hit rate 41% among 2,300 | inhibition, % at 15.5 µM | shares compounds with MsrA inh;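 also: coupled to thioredoxin reductase with NADPH and selenocystamine and DMSO as substrate; 0% = vehicle only and 100% = full effect of reference inhibitor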
An asterisk follows results filed as active; . = not tested or not shown. Only some compounds are listed: those with a hit (about 2.8% of all), similar ones and a draw of the others. Rule as the data show it, unless noted: active = inhibition above about 4.5%; inactive = the rest.

SMILES	MsrA act	proKLK7 act	SMARCA2 activ	MsrA inh	MsrA conf
Cc1ccc(S(=O)(=O)N(C)[C@H]2C[C@H]3c4cc(-c5ccccc5C)ccc4CCN3C[C@H]2[C@H](C)O)cc1	.	6	-2	.	.
Cc1ccc(S(=O)(=O)N/N=C/c2cc(Br)ccc2O)cc1	-7	-1	5	4.9*	0
Cc1ccc(-c2csc3nc(C)n(-n4c(C)ccc4C)c(=O)c23)o1	-3	1	-2	15*	12*
CCCS(=O)(=O)NC(=O)C1(C)CCN(C(=O)c2cncc(Br)c2)C1 (configuration not stated)	-2	0	-2	-1	.
CC1CN(C=O)CC(C)N1CCN1C(C)CN(C=O)CC1C (configuration not stated)	-11	0	-3	1	.
COc1cc(/C=N/N=C2/NC(=O)C(CC(=O)O)S2)ccc1OCc1ccc(Cl)cc1 (configuration not stated)	-7	0	1	5.3*	6.0*
Cc1ccc(NC(=O)NC2CC(=O)N(c3ccc4c(c3)OCCO4)C2)cc1 (configuration not stated)	-3	1	0	-1	.
CCN1C(=O)/C(=C\c2nc3ccccc3c(=O)n2CC)c2ccccc21	-10	0	2	4.7*	1
O=C1c2ccccc2C(c2nnnn2-c2ccc3c(c2)OCCO3)N1Cc1cccc(F)c1 (configuration not stated)	-3	-1	-3	0	.
CC(=O)Nc1ccc(/C=N\NC(=O)c2cccc(S(=O)(=O)N(C)C)c2)cc1	.	0	3	.	.
CC(C)NC(=O)C1(C)CN(S(C)(=O)=O)CC(=O)N1Cc1cccs1 (configuration not stated)	.	0	0	-1	.
COC(=O)[C@]12C[C@H](CC(=O)N3CCSCC3)C(=O)N(Cc3cccc4ccccc34)C1=C[C@H](C(C)(C)C)O[C@@H]2C	.	0	-3	.	.
COc1ccc(/C=C/C(=O)Nc2ccccc2C(=O)O)cc1OC	-11	0	-5	5.2*	5.4*
Cc1nc2ccc(S(=O)(=O)NCC(=O)N(C)Cc3ccccc3Cl)cc2s1	.	0	-4	.	.
CN1CCCCC(NC(=O)CCCl)C1=O (configuration not stated)	.	0	-3	1	.
O=C(NC1=C(NC2CCS(=O)(=O)C2)C(=O)c2ccccc2C1=O)c1ccccc1 (configuration not stated)	-1	-1	-6	5.0*	1
CCC/C=C/c1ccc(CN2C(C)C(=O)N(Cc3cn(CCC4OCCCO4)nn3)CCS2(=O)=O)cc1 (configuration not stated)	-7	0	-6	1	.
CCOC(=O)C(/C=C(\C#N)C(=O)OCC)=C(/N)N1CCN(c2ccccc2)CC1	-3	0	0	6.8*	5.3*
CC(=O)N1CCN(S(=O)(=O)c2ccc3c(c2)oc(=O)n3C)CC1	.	0	-4	.	.
COC(=O)C1=CN(Cc2ccc(OC)cc2)C=C(C(=O)OC)C1c1cc(OC)c(OC)c(OC)c1	-4	.	.	.	.
C/C(=N/NC(=O)c1ccoc1C)c1cccc(NC(=O)C(F)(F)F)c1	.	0	7	0	.
COCCn1c(=S)[nH]c2sc3c(c2c1=O)CCCC3	3	0	-1	5.5*	3
O=C(NN=Cc1c(F)c(F)c(F)c(F)c1F)c1ccc(NS(=O)(=O)c2cccs2)cc1	1	0	-4	3	.
COc1ccccc1-c1nc(-c2ccc(Br)cc2)no1	-4	0	4	-1	.
S=c1nc(-c2ccc(Cl)cc2)[nH][nH]1	7	1	-1	-1	.
SMILES	MsrA act	proKLK7 act	SMARCA2 activ	MsrA inh	MsrA conf
Clc1cccc(-c2ccc(/C=N/n3cnnc3)o2)c1Cl	-1	0	0	3	.
C[C@@H]1Cn2cnc(C(=O)N3CCN(C(=O)OC(C)(C)C)CC3)c2C(=O)N1	.	0	-1	1	.
Cn1c(=O)c2cc(NC(=O)NCCc3ccccc3)ccc2n1Cc1ccccc1	0	8	-3	1	.
CCCc1nc(SCc2ccccn2)c2c(=O)n(C)c(=O)n(C)c2n1	-3	0	-2	11*	9.2*
C/C(=N/Nc1ccccc1[N+](=O)[O-])c1ccc([N+](=O)[O-])cc1	-3	0	-2	0	.
C=CCNc1nc(N)c([N+](=O)[O-])c(NCCO)n1	-5	0	-1	5.0*	4.8*
COCCCN1C(=O)C(=O)/C(=C(/O)c2ccc(OC)cc2C)C1c1cccnc1 (configuration not stated)	-5	0	1	4.8*	3
Cc1cc(-c2ccccc2)c(C#N)c(SCC(N)=O)n1	-2	0	0	0	.
COC(=O)COc1ccc2oc(=O)cc(-c3cc4cccc(OC)c4o3)c2c1	-5	-1	-1	7.4*	15*
COc1ccc2nc(NC(=S)N(C)C)sc2c1	-3	0	-3	6.3*	4
COc1ccc(NC(=O)COC(=O)c2ccc(S(=O)(=O)N3CC(C)CC(C)C3)cc2)cc1OC (configuration not stated)	-5	1	-5	1	.
O=C(COC(=O)c1cc(S(=O)(=O)NCc2ccccc2)ccc1O)c1cc2ccccc2o1	-3	0	-1	4.8*	3
COc1ccc(C2CC(=O)C(c3cc(OC)c(OC)c(OC)c3)=CN2Cc2ccccc2)cc1 (configuration not stated)	.	-1	0	0	.
COc1ccccc1C(=O)NC1CCCCN(Cc2ccc(C)cc2)C1=O (configuration not stated)	.	-1	-1	.	.
Cc1cc(/C=C(\C#N)C(=O)NCc2ccco2)c(C)n1-c1ccc(C(=O)O)cc1	-3	1	3	6.8*	3
S=c1[nH]ccn1-c1ccccc1Cl	-1	0	-3	-1	.
COc1cc2c(cc1OC)C(CNC(=O)C=Cc1cc(OC)c(OC)c(OC)c1)C2 (configuration not stated)	-4	1	-2	3	.
O=c1oc2ccccc2c(NCc2ccccc2F)c1[N+](=O)[O-]	-8	-1	0	8.8*	7.2*
COc1cccc2cc(-c3csc(CCn4nc(C)cc4C)n3)c(=O)oc12	-9	-6	0	5.5*	2
CCCCOCCCNC(=O)C[C@@H]1C(=O)N2CCCC3=C2[C@@]1(C(=O)OC)CCCC3	.	0	-3	.	.
CN(C)[C@@H]1CCN(c2ccc3c(c2)O[C@@H]2CCN(C2)S3(=O)=O)C1	.	0	-1	.	.
CCOC(=O)[C@]12CCC=C1N(Cc1ccc3c(c1)OCO3)C(=O)[C@H](CC(=O)NCc1cccc(C(F)(F)F)c1)C2	-1	0	-4	-1	.
O=c1/c(=C/c2ccco2)sc2n1CN(c1ccccc1)CN=2	-7	1	-1	5.0*	6.1*
CCn1cc(C(=O)O)c(=O)c2cc(F)c(N3CCN(C(=S)NC(=O)c4ccccc4)CC3)cc21	-4	-1	5	-1	.
O=C(/C=C/c1cccs1)c1ccc(N2CCOCC2)cc1	-4	1	-1	6.1*	2
CCOC(=O)c1c(-c2ccccc2)oc2ccc(O)c(CN3CCN(C)CC3)c12	-1	-1	-3	1	.
